Screening data from PubChem BioAssay.
CYP2C9 inhib = blocks human cytochrome P450 2C9. P11712. CYP2C9 Supersomes, luciferin-H conversion, luminescence. inhibition, % at 5 µM. 96,000 tested, 20% active;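 active = blocking of liver enzyme CYP2C9 beyond about 50% at 5 µM, limit read from the data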
Cav3 T inh = inhibitors of human Cav3.2 T-type calcium channel | O95180 | Cav3.2-expressing cells, Fluo-4 calcium fluorescence FDSS; hits give low values | B-score at 10 µM | 100,000 tested, 4% active | AID 449739;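 active = single-dose well whose peak fluorescence ratio is a statistical outlier from its plate by either plate-standardised score or position-corrected B-score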
Target sequence (O95180 whole entry, looked up): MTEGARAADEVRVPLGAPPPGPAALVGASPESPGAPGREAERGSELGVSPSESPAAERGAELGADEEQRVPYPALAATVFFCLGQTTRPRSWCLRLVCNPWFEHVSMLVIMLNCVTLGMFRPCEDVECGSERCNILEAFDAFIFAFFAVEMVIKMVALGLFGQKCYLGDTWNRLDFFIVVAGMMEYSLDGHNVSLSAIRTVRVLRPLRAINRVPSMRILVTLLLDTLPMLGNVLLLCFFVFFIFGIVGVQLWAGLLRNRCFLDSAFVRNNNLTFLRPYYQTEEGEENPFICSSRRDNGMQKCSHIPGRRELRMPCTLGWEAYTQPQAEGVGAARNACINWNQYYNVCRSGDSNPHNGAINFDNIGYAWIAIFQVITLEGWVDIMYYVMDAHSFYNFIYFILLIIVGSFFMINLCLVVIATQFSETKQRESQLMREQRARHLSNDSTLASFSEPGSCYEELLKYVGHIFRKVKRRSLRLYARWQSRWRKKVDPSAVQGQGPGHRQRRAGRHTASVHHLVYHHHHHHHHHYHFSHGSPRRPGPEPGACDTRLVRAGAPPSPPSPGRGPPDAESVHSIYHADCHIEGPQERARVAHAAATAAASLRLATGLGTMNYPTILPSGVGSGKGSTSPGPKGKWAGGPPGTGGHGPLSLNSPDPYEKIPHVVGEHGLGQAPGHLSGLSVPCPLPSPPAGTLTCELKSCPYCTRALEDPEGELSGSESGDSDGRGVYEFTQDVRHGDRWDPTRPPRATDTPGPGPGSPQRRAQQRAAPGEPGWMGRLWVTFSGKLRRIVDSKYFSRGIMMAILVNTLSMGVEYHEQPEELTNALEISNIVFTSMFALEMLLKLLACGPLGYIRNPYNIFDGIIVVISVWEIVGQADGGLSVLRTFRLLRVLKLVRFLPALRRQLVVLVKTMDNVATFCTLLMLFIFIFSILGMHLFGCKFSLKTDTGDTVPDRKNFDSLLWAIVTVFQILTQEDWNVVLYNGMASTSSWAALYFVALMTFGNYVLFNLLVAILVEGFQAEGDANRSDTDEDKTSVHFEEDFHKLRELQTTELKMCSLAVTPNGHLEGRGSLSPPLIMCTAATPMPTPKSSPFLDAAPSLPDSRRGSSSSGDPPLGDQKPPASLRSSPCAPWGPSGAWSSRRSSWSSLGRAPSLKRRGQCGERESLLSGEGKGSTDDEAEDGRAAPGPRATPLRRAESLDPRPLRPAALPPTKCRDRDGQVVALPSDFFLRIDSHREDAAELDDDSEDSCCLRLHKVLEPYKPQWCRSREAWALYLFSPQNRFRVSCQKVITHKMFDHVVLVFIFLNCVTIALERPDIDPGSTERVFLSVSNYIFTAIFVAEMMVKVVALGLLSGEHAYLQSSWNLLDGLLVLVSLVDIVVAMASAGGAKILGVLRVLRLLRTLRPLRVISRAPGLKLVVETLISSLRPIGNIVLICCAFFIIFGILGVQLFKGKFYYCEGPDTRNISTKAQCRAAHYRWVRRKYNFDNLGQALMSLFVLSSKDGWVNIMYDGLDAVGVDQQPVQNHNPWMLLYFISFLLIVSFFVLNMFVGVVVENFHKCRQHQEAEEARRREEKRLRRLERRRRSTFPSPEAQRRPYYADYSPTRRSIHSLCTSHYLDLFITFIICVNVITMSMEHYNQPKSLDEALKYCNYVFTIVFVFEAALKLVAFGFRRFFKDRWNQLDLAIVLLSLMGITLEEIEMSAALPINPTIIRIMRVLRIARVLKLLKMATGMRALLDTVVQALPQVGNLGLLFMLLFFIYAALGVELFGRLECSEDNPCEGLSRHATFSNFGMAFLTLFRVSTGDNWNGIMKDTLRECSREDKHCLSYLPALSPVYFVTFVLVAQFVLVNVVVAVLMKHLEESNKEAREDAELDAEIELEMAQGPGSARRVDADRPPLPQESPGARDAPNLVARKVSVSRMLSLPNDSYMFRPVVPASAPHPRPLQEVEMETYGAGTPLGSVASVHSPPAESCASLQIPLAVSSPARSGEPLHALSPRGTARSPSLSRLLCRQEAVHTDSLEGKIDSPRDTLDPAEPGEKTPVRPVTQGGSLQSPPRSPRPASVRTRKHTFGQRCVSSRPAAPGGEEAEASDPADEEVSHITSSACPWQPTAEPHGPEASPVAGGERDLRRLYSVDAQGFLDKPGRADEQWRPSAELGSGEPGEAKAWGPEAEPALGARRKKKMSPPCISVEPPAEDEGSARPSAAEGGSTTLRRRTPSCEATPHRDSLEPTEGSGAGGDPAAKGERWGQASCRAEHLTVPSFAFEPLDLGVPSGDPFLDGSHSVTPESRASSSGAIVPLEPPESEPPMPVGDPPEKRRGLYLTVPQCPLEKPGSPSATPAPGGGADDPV
CYP2C19 act = increases human CYP2C19 enzyme activity; P33261; recombinant CYP2C19, luciferin-H EGE luminescence; hits give high values; 0 = fully inhibited enzyme, 1 = untreated enzyme; activation factor at 5 µM; 96,000 tested, under 10 active; AID 1025;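 active = activation factor of at least 2 at 5 µM in the primary screen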;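 note: 0 = wells with 2.5 mM tranylcypromine and 1 = vehicle-only wells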
CYP2C19 inh = human CYP2C19 inhibition | P33261 | CYP2C19 Supersomes, luciferin-H EGE luminescence, 30 min | inhibition, % at 5 µM | 96,000 tested, 21% active | AID 778;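 active = CYP2C19 inhibition above a set limit at 5 µM in the primary screen, cut at about 50% in these data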;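 note: plate controls were negative control wells for no effect and 2.5 mM tranylcypromine positive control for full effect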
CYP2C9 activ = activators of human CYP2C9. AID 1024. 96,000 tested, 1.4% active. recombinant CYP2C9, luciferin-H conversion, luminescence; hits give high values; factor 1 = untreated enzyme, 0 = blocked. activation factor at 5 µM. P11712;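 active = activation factor of 2 or more for CYP2C9 at a 5 µM dose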;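 note: 0 = sulfaphenazole-blocked wells and 1 = vehicle-only wells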
An asterisk follows results filed as active; . = no result given. Hits are enriched below; roughly 27% of the tested compounds scored in any of these assays.

SMILES	CYP2C9 inhib	Cav3 T inh	CYP2C19 act	CYP2C19 inh	CYP2C9 activ
O=C(CN1CCc2ccccc2C1)Nc1ccc(Br)cc1	42	-4.1*	0.1	90*	0.6
CCOC(=O)CSC1=Nc2ccccc2C2=NC(CC(=O)NCc3cccs3)C(=O)N12 (centres undefined)	65*	.	0.9	8	0.4
CC(C)(C)NS(=O)(=O)c1ccc(CCC(=O)N2CCOCC2)cc1	24	0.46	0.7	29	0.8
O=C(c1cnn2c(C(F)F)cc(C3CC3)nc12)N1CCc2ccccc2C1	-71	-1.5	0.3	74*	1.7
CCCCNC(=O)CNC(=O)c1cccs1	14	-0.047	0.7	30	0.9
Cc1cc(Nc2ccccc2)n(-c2nc3ccccc3[nH]2)n1	69*	0.9	0.8	23	0.3
Cc1ccc(C(=O)O/N=C2\CCSc3ccc(C)cc32)cc1	42	-1.5	0.9	14	0.6
COc1ccccc1C1CC(c2ccccc2)Nc2ncnn21 (centres undefined)	37	-0.57	0.1	87*	0.6
Cc1ccc(S(=O)(=O)N(CC(O)CN2CCOCC2)c2cc(Cl)ccc2Cl)cc1 (centres undefined)	18	-0.11	0.5	54*	0.8
Cc1ccc(C(=O)OCC(=O)Nc2ncc(C(F)(F)F)cc2Cl)cc1NC(=O)c1ccco1	32	-0.29	0.7	34	0.7
CC(=O)Nc1cc(C(=O)N2CCCC2)ccc1Sc1ccc(Cl)cc1	9	-0.51	0.7	29	0.9
O=C(C1CCCN1S(=O)(=O)c1cccc2cccnc12)N1CCN(c2ccccc2)CC1 (centres undefined)	61*	0.42	0.8	16	0.4
COc1cccc(C2=Nn3c(nnc3-c3ccccc3O)SC2)c1	69*	-0.6	0.6	43	0.3
O=C(NCCC1=CCCCC1)C1CCN(C(=O)c2ccc(Cl)cc2)CC1	40	-2.3	0.9	10	0.6
COc1ccc(N=Cc2ccc[nH]2)cc1	-7	0.17	1	-3	1.1
COc1ccc(CCNS(=O)(=O)c2cn(C)c(=O)n(C)c2=O)cc1OC	4	0.23	0.8	22	1
CC(C)=CCc1cc([C@@H]2CC(=O)c3ccc(O)c(CC=C(C)C)c3O2)ccc1O	.	-2.8	.	.	.
Cc1oc2c(c1C(=O)NC(Cc1c[nH]c3ccccc13)C(=O)O)CCCC2 (centres undefined)	80*	0.49	0.6	43	0.2
CCOC(=O)N1CCN(c2ncnc3c2oc2nc(C)c4c(c23)CC(C)(C)OC4)CC1	24	.	0.9	12	0.8
COc1ccc(OC)c(-c2cc(C(=O)N3CCc4ccccc4C3)no2)c1	-73	0.73	0.5	47	1.7
CCOc1ccc(NC(=O)c2nccnc2CO)cc1	32	0.27	0.7	30	0.7
COc1ccc(OC)c(C(C(=O)NCc2ccco2)N(C(=O)Cn2nnc3ccccc32)C(C)C)c1 (centres undefined)	12	0.84	0.4	62*	0.9
CCOC(=O)c1c(C)[nH]c(C)c1C(=O)CN1C(=O)NC(CC(C)C)C1=O (centres undefined)	14	0.42	0.4	59*	0.9
O=C(Cc1c(O)c2ccccc2[nH]c1=O)OC1CCCCC1	-1	-0.084	1	-1	1
COc1ccccc1NC(=O)N1CCCC1C(=O)NC12CC3CC(CC(C3)C1)C2 (centres undefined)	-14	-0.55	0.9	10	1.1
SMILES	CYP2C9 inhib	Cav3 T inh	CYP2C19 act	CYP2C19 inh	CYP2C9 activ
c1ccc(CCNc2ncnc3scc(C4COc5ccccc5O4)c23)cc1 (centres undefined)	73*	-3.6	0.4	57*	0.3
Cc1ccc(C)c2c1[nH]c1ccccc12	3	0.069	0.1	86*	1
COc1ccc(CCNc2ccc(C)cc2)cc1	45	0.87	0.2	85*	0.5
CCOc1ccc(S(=O)(=O)NCCC(=O)OC(C)C(=O)N2CCc3ccccc32)cc1 (centres undefined)	-114	-4.6*	0.5	50*	2.1*
Cc1cnc(NC(=O)COc2ccccc2)s1	34	0.63	0.3	66*	0.7
C/C(=N\N1CCN(C2c3ccccc3-c3ccccc32)CC1)c1ccncc1	52*	0.16	0.2	77*	0.5
O=C(c1ccccc1)n1ccc(-c2cnc(-c3ccccc3)s2)n1	15	0.0016	0.4	56*	0.8
C=CCn1c(C)c(C(C)=O)c(N2CCN(c3ccccc3)CC2)nc1=S	12	-1.6	0.9	9	0.9
CCNC(=O)CC(=O)Nc1ccccc1C(=O)O	-2	-0.047	1	-5	1
Oc1ccccc1-c1nc(N2CCCC2)c2ccccc2n1	-11	0.95	1	2	1.1
CCc1ccc(C(=O)CN(C#N)c2nc(C)cc(C)n2)cc1	-71	-0.26	0.7	27	1.7
Cc1ccccc1-c1nc(CN2CCC(C(=O)NC3CCN(Cc4ccccc4)CC3)CC2)c(C)o1	.	0.29	.	.	.
CC(=O)Nc1ccc(C(=O)CSc2ncn(-c3ccccc3)n2)cc1	75*	0.71	0.3	67*	0.3
CN(C)S(=O)(=O)N1CCN(c2ccccc2Cl)CC1	81*	0.02	0.1	92*	0.2
COc1ccc(C(=O)N2CCN=C2SCc2cccnc2)c(OC)c1	62*	-0.072	0.1	88*	0.4
O=c1oc(-c2cccs2)nc2sc3c(c12)CCC3	20	0.95	0.7	34	0.8
COc1ccccc1NC(=O)N(Cc1ccco1)Cc1cc2ccc(C)c(C)c2[nH]c1=O	64*	-6.7*	0.8	22	0.4
O=C(c1ccc2c(=O)n3c(nc2c1)CCCCC3)N1CCN(C(c2ccccc2)c2ccccc2)CC1	62*	-4.8*	0.5	53*	0.4
CCC(=O)c1cc2c(cc1NC(=O)c1ccccc1)OCCO2	36	0.68	0.9	11	0.6
Cc1ccc2nc(SCC(=O)Nc3cc(C(F)(F)F)ccc3N3CCOCC3)[nH]c2c1	28	-1.1	0.6	37	0.7
Cn1cccc1Cc1nnc(SCC(=O)NCc2ccco2)n1-c1ccc(F)cc1	8	0.21	0.2	75*	0.9
C=CCNC(=O)c1cc(=O)c2ccccc2o1	16	0.43	0.9	9	0.8
Cc1cc(NC(=O)c2ccc(NC(=O)C(C)Oc3ccccc3)cc2)no1 (centres undefined)	.	-0.044	.	.	.
COc1ccccc1NC(=O)CNC(=O)c1ccccc1C	-35	0.4	0.8	24	1.3
CCOC(=O)CSc1nnc(C)n1N	-2	-0.47	1	3	1
SMILES	CYP2C9 inhib	Cav3 T inh	CYP2C19 act	CYP2C19 inh	CYP2C9 activ
Nc1nc(-c2cccc(NS(=O)(=O)c3ccccc3)c2)cs1	95*	-1.6	0	99*	0
COc1ccc(Cc2nnn(CC(=O)O)n2)cc1	-27	0.86	1	-2	1.3
CCOC(=O)c1cc(C)n(S(=O)(=O)c2ccc(C)cc2)c1C	6	-1.2	1.2	-19	0.9
COC(=O)C1CCN(C(=O)CSc2nnc(-c3ccncc3)o2)CC1	-5	-0.16	0.8	15	1
CC(C)OC(=O)c1nn2c(C(F)(F)F)cc(-c3ccc(Br)o3)nc2c1Br	30	0.24	1	5	0.7
Cc1ccc(C)n1-c1cc(S(=O)(=O)N2CCOCC2)ccc1N1CCCC1	46	-1.1	0.8	19	0.5
Cn1c(=O)oc2cc(S(=O)(=O)N3CCC4(CC3)OCCO4)ccc21	-2	-0.089	0.2	75*	1
